PubChem BioAssay (NCATS)
“And” between values parts separate entries of the source, which are not always exact repeats. Identical values can stand only once. Records with an inconclusive call do not appear. Unmarked numbers belong to inactive results. The source made the active and inactive calls. The call rests on the fitted dose curve.
Potency means the concentration at half of the fitted maximal effect.

The compounds below were run against Cytochrome P450 1A2 (Homo sapiens) (UniProt P05177) (assay: p450-cyp1a2 (AID 410;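 on activity change, negative = inhibition: -100% = full effect of reference inhibitor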)). Conditions: recombinant CYP1A2, luciferin-ME demethylation, luminescence; series mostly up to 57 µM; activity change, negative = inhibition: at the top concentration.
Cytochrome P450 1A2 (Homo sapiens), sequence (P05177 whole entry, looked up): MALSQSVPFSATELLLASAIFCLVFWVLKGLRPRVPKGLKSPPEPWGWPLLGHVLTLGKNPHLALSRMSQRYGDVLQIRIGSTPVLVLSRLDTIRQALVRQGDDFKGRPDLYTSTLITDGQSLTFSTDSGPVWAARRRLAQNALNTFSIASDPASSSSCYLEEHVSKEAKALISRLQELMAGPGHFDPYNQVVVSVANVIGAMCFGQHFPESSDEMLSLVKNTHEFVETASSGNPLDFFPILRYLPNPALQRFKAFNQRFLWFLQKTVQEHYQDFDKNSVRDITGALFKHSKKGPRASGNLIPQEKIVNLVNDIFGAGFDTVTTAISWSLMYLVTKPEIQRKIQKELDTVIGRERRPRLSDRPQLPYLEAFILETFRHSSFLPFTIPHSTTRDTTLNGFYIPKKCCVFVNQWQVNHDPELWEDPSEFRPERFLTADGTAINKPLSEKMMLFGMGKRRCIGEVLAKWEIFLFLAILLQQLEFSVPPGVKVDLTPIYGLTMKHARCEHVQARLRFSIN
Protocol: The P450 gene superfamily is involved in metabolism and the clearance of xenobiotics. This assay used human CYP1A2 to measure the demethylation of luciferin 6' methyl ether (Luciferin-ME; Promega-Glo) to luciferin. The luciferin is then measured by luminescence after the addition of a luciferase detection regeant. Luciferin-ME concentration in the assay was equal to its Km for CYP1A2.
NCGC Assay Protocol Summary:
Two uL of enzyme and substrate mix (final concentrations: 20nM CYP1A2, 100uM Luciferin-ME, 100mM KPO4) were dispensed into a white, solid bottom 1536-well microtiter plate. 23nL of compound was transferred by a pin tool. The plate was incubated at room temperature for 10 min. Two uL of an NADPH regeneration solution (Promega supplied reagent) was dispensed and the reaction was allowed to continue for 60 min at room temperature. Then the reaction was stopped by reconstituted detection reagent. After another 20 min of incubation the plate was read on the ViewLux (Perkin Elmer) at 60 sec exposure and 2x2 binning. This protocol was carried out with Promega-Glo reagents and further information can be found at http://www.promega.com/tbs/tb325/tb325.pdf. Data were normalized to the to AC100 inhibition (57 uM furafylline).
In the case of `CCCN(CCC)C1Cc2cc(OC)c(OC)cc2C1`, the Potency is reported as “inactive”.
In the case of `Cc1c2ccncc2c(C)c2c1[nH]c1ccccc12`, the Potency is reported as 79.4 nM (active) and 20 nM (active).
Compound `CC(C)(C)c1cc(O)ccc1O` has an activity change, negative = inhibition of -8.4% [at 11.4 µM].
For `CN1CCc2cc(O)cc3c2[C@H]1Cc1ccc(O)c(O)c1-3`, the Potency was 12.6 µM (active).
For `C[C@@H]1[C@@H]2Cc3ccc(O)cc3[C@@]1(C)CCN2CC1CC1`, the “activity change, negative = inhibition” value was -14.6%.
With `O=[N+]([O-])c1cc(O)c(O)c([N+](=O)[O-])c1` the “activity change, negative = inhibition” value was 1.1%.
`CN1CCC(c2c[nH]c3ccc(O)cc23)CC1` was tested, and the Potency was 31.6 µM (active).
For `CN1CCc2cccc(Cl)c2CC1`, the “activity change, negative = inhibition” value was -19.5%.
`c1ccc2c(N3CCNCC3)cccc2c1` was tested, and the Potency was 10 µM (active).
With `CN(N=O)c1cc(O)ccc1O` the Potency was 31.6 µM (active).
With `CP(=O)(O)C1=CCNCC1` the “activity change, negative = inhibition” value was 5.7%.
For `COc1ccc2[nH]cc(CCN)c2c1`, the Potency was 1.58 µM (active).
In the case of `c1ccc2cc(CC3=NCCN3)ccc2c1`, the “activity change, negative = inhibition” value is reported as 2.5%.
`CCCn1c(C)c(C(=O)c2ccc3ccccc3c2)c2ccccc21` was tested, and the Potency was 6.31 µM (active).
With `CC(=O)NBr` the “activity change, negative = inhibition” value was -8%.
With `C[N+](C)(C)CC#CCN1CCCC1=O` the Potency was “inactive”.
In the case of `CC(C)(C)c1cc(C=C(C#N)C#N)cc(C(C)(C)C)c1O`, the Potency is reported as 10 µM (active).
In the case of `CC(C)NP(=O)(NC(C)C)OP(=O)(NC(C)C)NC(C)C`, the “activity change, negative = inhibition” value is reported as 5.1%.
`NC(=O)CI` was tested, and the Potency was 31.6 µM (active).
`c1cc2c(c(NC3=NCCN3)c1)CCCC2` gave an activity change, negative = inhibition of -17.1% [at 11.4 µM].
`CCCN1CCc2cc(O)cc3c2[C@H]1Cc1ccc(O)c(O)c1-3` was tested, and the Potency was 12.6 µM (active).
`CCCN(CCC)[C@H]1CCc2c(F)ccc(O)c2C1` was tested, and the Potency was 12.6 µM (active) and 25.1 µM (active).
With `CN1[C@@H]2CC[C@H]1CC(OC1c3ccccc3CCc3ccccc31)C2` (stereo not given in full) the “activity change, negative = inhibition” value was -6.6% [at 25.6 µM].
For `Clc1cc(I)cc(Cl)c1NC1=NCCN1`, the Potency was 15.8 µM (active).
In the case of `NCCc1ccc(S(=O)(=O)F)cc1`, the Potency is reported as 15.8 µM (active).
`Nc1ccc(CCN2CCN(c3cccc(C(F)(F)F)c3)CC2)cc1` was tested, and the Potency was 10 µM (active).
In the case of `c1ccc2c(c1)[I+]c1ccccc1-2`, the Potency is reported as 126 nM (active) and 20 nM (active).
For `OCc1cnc[nH]1`, the “activity change, negative = inhibition” value was 2.9%.
`C[N+]1(C)CCN(c2ccccc2)CC1` was tested, and the “activity change, negative = inhibition” value was 9.1%.
With `CCN(CCCl)Cc1ccccc1Br` the Potency was 15.8 µM (active).
`C[C@@H]1O[C@H](C[N+](C)(C)C)CS1` was tested, and the “activity change, negative = inhibition” value was 0.3%.
In the case of `N#CC(C#N)=Cc1cc(O)c(O)c(O)c1`, the “activity change, negative = inhibition” value is reported as -7.2%.
With `N#CCCN` the “activity change, negative = inhibition” value was -4.4%.
With `O=c1c2ccccc2[se]n1-c1ccccc1` the Potency was 3.98 µM (active) and 794 nM (active).
In the case of `O=C(O)c1cc[c]([Hg][Cl])cc1`, the Potency is reported as 3.16 µM (active).
With `O=c1ccc2[nH]cc(C3=CCNCC3)c2[nH]1` the “activity change, negative = inhibition” value was -5.3%.
`CCCN(CCC)CCc1c[nH]c2ccc(C(N)=O)cc12` was tested, and the Potency was 15.8 µM (active).
In the case of `O=S1(=O)N(CCN2CC=C(c3c[nH]c4cc(F)ccc34)CC2)c2cccc3c2N1CCC3`, the Potency is reported as 3.98 µM (active).
For `C[N+]1(C)[C@@H]2CC[C@H]1CC(OC(=O)c1c[nH]c3ccccc13)C2` (stereo not given in full), the “activity change, negative = inhibition” value was -2.6%.
`CNC(=O)OCC[N+](C)(C)C` was tested, and the “activity change, negative = inhibition” value was 10.7%.
